Among all 360,000 compounds or so, about 510 (0.14%) were called active. This is one part of a sample in which actives are shown more often than they occur. A number with no mark means an inactive call.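 How the source made its calls: active means mean normalized replicate activity at least 40 and at least half of replicates scoring 40 or more; inconclusive means only one of the two criteria met; inactive means mean below 40 and under half of replicates reaching 40.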
Target: DNA repair and recombination protein RAD54-like (Homo sapiens) (UniProt Q92698)
Sequence (Q92698 whole entry, looked up): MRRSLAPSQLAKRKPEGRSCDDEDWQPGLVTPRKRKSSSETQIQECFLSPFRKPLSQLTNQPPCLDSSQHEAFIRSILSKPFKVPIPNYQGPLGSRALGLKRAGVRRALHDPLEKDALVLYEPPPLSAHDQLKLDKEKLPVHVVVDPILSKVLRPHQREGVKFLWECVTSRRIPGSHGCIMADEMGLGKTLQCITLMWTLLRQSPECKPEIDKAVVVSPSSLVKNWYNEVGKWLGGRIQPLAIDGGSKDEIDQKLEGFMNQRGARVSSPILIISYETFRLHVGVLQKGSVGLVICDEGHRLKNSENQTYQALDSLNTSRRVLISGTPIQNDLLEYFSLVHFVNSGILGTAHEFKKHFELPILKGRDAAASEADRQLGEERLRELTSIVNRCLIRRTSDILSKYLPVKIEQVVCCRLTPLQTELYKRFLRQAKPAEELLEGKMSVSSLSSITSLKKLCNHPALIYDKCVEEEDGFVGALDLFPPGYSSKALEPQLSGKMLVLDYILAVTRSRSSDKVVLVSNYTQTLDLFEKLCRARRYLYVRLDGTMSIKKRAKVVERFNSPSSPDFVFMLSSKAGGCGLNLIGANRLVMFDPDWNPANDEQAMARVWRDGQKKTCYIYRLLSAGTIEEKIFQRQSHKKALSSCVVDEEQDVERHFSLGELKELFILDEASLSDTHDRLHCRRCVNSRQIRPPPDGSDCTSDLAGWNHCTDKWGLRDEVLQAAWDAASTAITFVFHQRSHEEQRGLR
Assay: inhibitors of human RAD54 branch migration, primary screen, biochemical, fluorescence, single point (AID 602329);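 further: 0% = median of neutral control wells and 100% = median of positive control wells; inhibitors cause a drop in the FAM fluorescence signal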
Details: RAD54 Holliday junction branch migration, FAM/BHQ fluorescence; at 10.4 µM; stronger effect = higher value

| SMILES | inhibition |
| --- | --- |
| C[C@H]1CN([C@@H](C)CO)C(=O)Cc2cc(NS(C)(=O)=O)ccc2O[C@@H]1CN(C)S(=O)(=O)c1ccc(Cl)cc1 | 4.72% |
| O=C(N[C@@H]1C=C[C@H](CC(=O)N2CCOCC2)O[C@H]1CO)c1ccccn1 | -0.273% |
| Cc1noc(C)c1NC(=O)Nc1cccc2c1O[C@@H](CN(C)Cc1ccc(C(F)(F)F)cc1)[C@@H](C)CN([C@@H](C)CO)C2=O | 3.12% |
| O=C1CCN(CCCc2ccccc2)CCN1CCO | -1.44% |
| O=C(c1cccnc1)N1CCCCN2[C@@H](CO)[C@H](c3ccc(C#Cc4ccccc4)cc3)[C@@H]2C1 | 1.81% |
| CCN(CC)CCn1c2ccc(Cl)cc2c2nc(C)sc21 | 63.6% (active) |
| COC(=O)[C@@H]1[C@@H](CO)[C@@H]2Cn3c(ccc(-c4ccccc4)c3=O)[C@@H]2N1C(=O)C1CC1 | -7.82% |
| CN1c2ccc(C#Cc3cccnc3)cc2[C@@H]2[C@@H](CCN2S(=O)(=O)c2ccccc2)[C@H]1CO | -8.94% |
| COC(=O)c1c(NC(=O)c2ccc(S(=O)(=O)N3CCOCC3)cc2)sc2c1CCN(C(C)C)C2 | 75% (active) |
| COCC(=O)Nc1ccc2c(c1)[C@@H]1C[C@H](CC(=O)NCc3cc(F)ccc3F)O[C@@H](CO)[C@@H]1O2 | -1.13% |
| Cc1cccn2c(=O)c3cc(C#N)c(=NC(=O)c4cccnc4)n(CC4CCCO4)c3nc12 (configuration not stated) | -4.7% |
| CC(C)C(=O)Nc1ccc2c(c1)C(=O)N(C)[C@H]1CC[C@H](CC(=O)NCc3ccc(F)cc3)O[C@H]1CO2 | 7.1% |
| CC(=O)N(C)C[C@@H]1Oc2cc(C#Cc3ccccc3F)ccc2S(=O)(=O)N([C@@H](C)CO)C[C@@H]1C | -0.527% |
| C[C@@H]1CN([C@@H](C)CO)C(=O)c2cc(NC(=O)CCN3CCOCC3)ccc2O[C@@H]1CN(C)S(=O)(=O)c1ccccc1 | 5.08% |
| CCN1CCN(CCNC(=O)c2ccc3c(c2)NC(=O)/C(=C\c2ccc(OC)c(OC)c2)S3)CC1 | 72.7% (active) |
| O=C(Nc1ccc(F)cc1)N1CCCCN2[C@H](CO)[C@H](c3ccc(-c4ccncc4)cc3)[C@@H]2C1 | -8.07% |
| Cc1ccc2[nH]c(=O)c(CC(=O)O)c(-c3ccccc3)c2c1 | -1.43% |
| CNC[C@H]1Oc2cc(C#Cc3ccccc3)ccc2S(=O)(=O)N([C@@H](C)CO)C[C@@H]1C | 1.19% |
| COCc1cn(CC[C@@H]2CC[C@@H](NC(=O)Nc3ccc(C(F)(F)F)cc3)[C@H](CO)O2)nn1 | -5.23% |
| CC(=O)N(C)C[C@@H]1Oc2ncc(-c3ccccc3F)cc2C(=O)N([C@H](C)CO)C[C@@H]1C | -1.78% |
| COc1ccc(NC(=O)Nc2ccc3c(c2)CC(=O)N([C@@H](C)CO)C[C@H](C)[C@H](CN(C)C(=O)Nc2ccc4c(c2)OCO4)O3)cc1 | -3.32% |

| SMILES | inhibition |
| --- | --- |
| CCCC#Cc1cnc2c(c1)C(=O)N([C@H](C)CO)C[C@@H](C)[C@@H](CN(C)C(=O)Nc1ccccc1F)O2 | -0.939% |
| O=C(NCCCN1CCOCC1)c1cc(-c2ccccc2F)no1 | -15.8% |
| CCC(=O)Nc1ccc2c(c1)C(=O)N(C)C[C@H](OC)[C@@H](C)CN(Cc1cccnc1)[C@H](C)CO2 | -1.44% |
| O=C(NCCCN1CCOCC1)c1cnn2c(-c3ccccc3)cc(-c3ccccc3)nc12 | 58.3% (active) |
| Cc1ccc(S(=O)(=O)Nc2ccc3c(c2)C(=O)N([C@H](C)CO)C[C@H](C)[C@H](CN(C)Cc2ccccc2)OCCCC[C@@H](C)O3)cc1 | 5.79% |
| COc1ccc(S(=O)(=O)Nc2ccc3c(c2)CC(=O)N([C@H](C)CO)C[C@@H](C)[C@@H](CN(C)S(=O)(=O)c2ccc(F)cc2)O3)cc1 | -1.32% |
| Cc1ccc2nc3c(cc(C(=O)NCCc4ccccc4)c(=N)n3CC3CCCO3)c(=O)n2c1 (configuration not stated) | 12.1% |
| C[C@@H](NC(=O)C[C@H]1C[C@H]2c3cc(NC(=O)C4CCOCC4)ccc3O[C@H]2[C@@H](CO)O1)c1ccccc1 | -0.474% |
| CO[C@H]1CN(C)C(=O)c2ccc(NC(=O)C3CCOCC3)cc2OC[C@H](C)NC[C@H]1C | -0.243% |
| CC(=O)N1[C@@H]2Cn3c(ccc(C4=CCCC4)c3=O)[C@H]1[C@@H](C(=O)NC1CCC1)[C@@H]2CO | 7.46% |
| COc1ccc(NC(=O)Nc2ccc3c(c2)C(=O)N([C@@H](C)CO)C[C@H](C)[C@@H](CN(C)Cc2ccc4c(c2)OCO4)O3)cc1 | 3.59% |
| CCN(CC)CCCNC(=O)c1cc2c(=O)[nH]c3ccc(C)cc3c2s1 | 51.5% (active) |
| Cc1ccc(S(=O)(=O)Nc2ccc3c(c2)C(=O)N([C@H](C)CO)C[C@H](C)[C@@H](CN(C)S(=O)(=O)c2cn(C)cn2)OCCCC[C@H](C)O3)cc1 | 1.15% |
| O=C(NC1Cc2ccccc2C1)[C@@H]1[C@@H](CO)[C@@H]2Cn3c(ccc(C4=CCCC4)c3=O)[C@H]1N2CC1CC1 | 2.91% |
| Cc1cccc(N(C)C(=O)c2cc3c(=O)[nH]c4ccc(C)cc4c3s2)c1 | -5.82% |
| CN1c2ccc(C3=CCCCC3)cc2[C@@H]2[C@@H](CCN2C(=O)Nc2cc(F)ccc2F)[C@@H]1CO | 7.43% |
| COc1ccc(S(=O)(=O)N2CC[C@H]3[C@@H](CO)N(C)c4ccc(C#Cc5ccccc5OC)cc4[C@H]32)cc1 | 17.3% |
| CC(C)NC(=O)Nc1ccc2c(c1)C(=O)N([C@@H](C)CO)C[C@@H](C)[C@H](CN(C)Cc1ccc(-c3ccccc3)cc1)O2 | 20.7% |
| Cc1cc2oc3ccc(NCCC4CCCN4C)cc3c(=O)c2cc1C (configuration not stated) | 102% (active) |
| COc1ccc(NC(=O)N(C)C[C@H]2OCCCC[C@@H](C)Oc3ccc(NC(=O)c4ccncc4)cc3C(=O)N([C@@H](C)CO)C[C@H]2C)cc1 | 2.64% |
| COc1cccc(NC(=O)C[C@@H]2CC[C@H]3[C@@H](COc4ccc(NC(=O)C5CCOCC5)cc4C(=O)N3C)O2)c1 | -1.97% |

From PubChem BioAssay AID602329 (Broad Institute, 2012)
